Bioassay records (PubChem BioAssay)
This is a sample that favours compounds with a hit; in the whole collection about 2.4% have one here.
HTT prom inh = Primary qHTS for Identification of Small Molecule Inhibitors of Huntingtin Promoter Activity. HEK293 HTT promoter firefly luciferase reporter, 24 h. Potency, µM (doses to about 57.5 µM), for the others: top-dose activity change, negative = inhibition, usual class: inhibitors. 48,000 tested, 0.93% active; also: potency is read from the fitted curve at half-maximal effect; nearly all actives have a fitted effect of over 50% in size
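Luminescence was read after Dual-Glo reagent and a 10 min room-temperature incubation. Values were normalized to vehicle (0% activity) and zero RLU (-100% activity). Reporter HEK293 cells had been exposed to compounds (up to 57.5 uM final) for 24 h.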
NTMT1 inh = Primary qHTS for Inhibitors of N-terminal methyltransferase 1 (NTMT1): MTaseGlo Assay. N-terminal Xaa-Pro-Lys N-methyltransferase 1 (Homo sapiens), Q9BV86. NTMT1 MTase-Glo SAH luminescence, purified enzyme. Potency, µM (highest dose often 114 µM), without a hit: at the highest dose activity change, negative = inhibition, usual class: inhibitors. 59,000 tested, 2.5% active. AID 1645870, 2021;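 also: potency is read from the fitted curve at half-maximal effect; plate controls were DMSO vehicle for no effect and no enzyme for full effect; nearly all actives have a fitted effect of over 65% in size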
Target sequence (Q9BV86 whole entry, looked up): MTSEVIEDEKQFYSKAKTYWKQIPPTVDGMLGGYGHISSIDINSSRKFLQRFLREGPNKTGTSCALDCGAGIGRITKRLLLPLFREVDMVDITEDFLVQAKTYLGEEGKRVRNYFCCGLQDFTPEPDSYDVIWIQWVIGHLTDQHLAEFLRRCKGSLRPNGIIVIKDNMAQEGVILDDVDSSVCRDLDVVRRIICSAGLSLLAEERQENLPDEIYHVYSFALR
HTT-AS act = Primary qHTS for Identification of Small Molecule Activators of Huntingtin-Antisense Promoter Activity; HEK293 HTT-AS promoter firefly luciferase reporter, 24 h; response scale: percent change from vehicle, -100% = no light; Potency, µM (titrated, usually from 57.5 µM), without a hit: top-dose activity change, positive = activation, usual class: activators; 48,000 tested, 0.24% active; AID 1508624, 2021; also: potency is read from the fitted curve at half-maximal effect; nearly all actives have a fitted effect of over 55% in size
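HEK293 luciferase promoter-reporter cells (2,500/well) plated 24 h, then compounds added at up to 57.5 uM final for 24 h at 37 °C. Firefly luminescence by Dual-Glo, normalized to vehicle (0%) and zero RLU (-100%).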
CLK4 inh-1 = Confirmation Assay for Inhibitors of CDC-like Kinase 4 (Kinase-Glo Assay): SAR round 2; Potency, µM (doses to about 76.9 µM), without a hit: at the highest dose activity, negative = inhibition, usual class: inhibitors; recombinant Clk4, Kinase-Glo ATP luminescence, 4.5 h; 90 tested, 90% active; shares compounds with NTMT1 inh
CLK4 inh-2 = Kinase Inhibition Study on Inhibitors of CDC-like Kinase 4 (Reaction Biology data): SAR round 2. shares compounds with NTMT1 inh. Reaction Biology kinase assay, 10 uM ATP. Potency, µM, actives largely listed as inhibitors. 65 tested, 100% active. AID 504421, 2011; calls by dose curve
DYRK1A inh = Kinase Inhibition Study on Inhibitors of Dyrk1a (Reaction Biology data); shares compounds with NTMT1 inh; Reaction Biology kinase assay, 10 uM ATP; Potency, µM, most hits filed as inhibitors; 65 tested, 90% active; AID 504424, 2011;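 active = compounds that showed inhibition of Dyrk1a and received a fitted potency; inactive = compounds that showed no inhibition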
CLK2 inh = Kinase Inhibition Study on Inhibitors of CDC-like Kinase 2 (Reaction Biology data); Potency, µM, hits mostly inhibitors; AID 504427, 2011; 65 tested, 90% active; Reaction Biology kinase assay, 10 uM ATP; shares compounds with NTMT1 inh;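 active = compound that inhibits Clk2 kinase in the dose series, with an IC50 potency reported; inactive = no inhibition seen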
CLK3 RBC = Kinase Inhibition Study on Inhibitors of CDC-like Kinase 3 (Reaction Biology data); recombinant CLK3 kinase assay, 10 uM ATP; 65 tested, 40% active; shares compounds with NTMT1 inh; Potency, µM, actives largely listed as inhibitors;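 active = compounds that inhibited Clk3 enough in the ten-dose series to give a half-maximal potency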
DYRK1B inh = Kinase Inhibition Study on Inhibitors of Dyrk1b (Reaction Biology data); 65 tested, 80% active; shares compounds with NTMT1 inh; Potency, µM, most hits filed as inhibitors; Recombinant Dyrk1b kinase assay, 10 uM ATP;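 active = compounds whose dose response shows an inhibitor phenotype against the kinase Dyrk1b; inactive = compounds showing no inhibitor phenotype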
CLK1 inh = Kinase Inhibition Study on Inhibitors of CDC-like Kinase 1 (Reaction Biology data). shares compounds with NTMT1 inh. recombinant Clk1 kinase assay, 10 uM ATP. Potency, µM, hits mostly inhibitors. 65 tested, 90% active;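 active = compounds that block the splicing kinase Clk1 enough to give a fitted half-inhibition concentration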
Sfp qHTS opt = qHTS Assay for Inhibitos of Bacillus subtilis Sfp phosphopantetheinyl transferase (PPTase): Chemistry Optimization Followup. shares compounds with NTMT1 inh. purified Sfp PPTase enzyme activity, qHTS. Potency, µM (top dose mostly 114 µM), inactives show at the top dose activity change, negative = inhibition, actives largely listed as inhibitors. 230 tested, 78% active. AID 540350, 2011
Bsub HM489 growth = qHTS for Inhibitos of Bacillus subtilis Sfp phosphopantetheinyl transferase (PPTase): Chemistry Optimization Followup in B. Subtilis HM489. Potency, µM (top dose mostly 114 µM), inactives show at the highest dose activity change, negative = inhibition, actives largely listed as inhibitors. B. subtilis HM489 (acpS-) growth, BacTiter-Glo, 5 h. 220 tested, 50% active. shares compounds with NTMT1 inh. AID 540353, 2011
Sfp PPTase gel = Gel-Based Assay for Inhibitos of Bacillus subtilis Sfp phosphopantetheinyl transferase (PPTase): Chemistry Optimization Followup; purified Sfp PPTase, gel-based product detection; 220 tested, 54% active; shares compounds with NTMT1 inh; Potency, µM (doses to about 250 µM), for inactives: at the top dose activity change, negative = inhibition, usual class: inhibitors
Sfp inh SAR2 = qHTS Assay for Inhibitors of Bacillus subtilis Sfp phosphopantetheinyl transferase (PPTase): SAR Round 2 | shares compounds with NTMT1 inh | purified Sfp enzyme, PPTase activity, qHTS | Potency, µM (titrated, usually from 57.1 µM), for the others: top-dose activity change, negative = inhibition, actives largely listed as inhibitors | 230 tested, 87% active
HSD17B4 inh = Extended Characterization of HPGD Inhibitors: Counterscreen Against HSD17b4; shares compounds with NTMT1 inh; purified HSD17B4, estradiol/NAD+, NADH fluorescence; Potency, µM (top dose mostly 57.1 µM), without a hit: top-dose activity change, negative = inhibition, actives largely listed as inhibitors; 230 tested, 10% active; AID 743187, 2013
ALDH1A1 inh = Extended Characterization of HPGD Inhibitors: Counterscreen Against ALDH1A1. AID 743195, 2013. Potency, µM (doses to about 57.1 µM), without a hit: top-dose activity change, negative = inhibition, actives largely listed as inhibitors. recombinant ALDH1A1, NADH fluorescence, propionaldehyde/NAD+. shares compounds with NTMT1 inh. 230 tested, 93% active
NNMT inh = Counterscreen qHTS for Inhibitors of N-terminal methyltransferase 1 (NTMT1): NNMT MTaseGlo assay; 120 tested, 10% active; NNMT MTase-Glo luminescence, SAH detection; Potency, µM (highest dose often 57.1 µM), for inactives: at the top dose activity, negative = inhibition, actives largely listed as inhibitors; shares compounds with NTMT1 inh
Target sequence (P40261 whole entry, looked up): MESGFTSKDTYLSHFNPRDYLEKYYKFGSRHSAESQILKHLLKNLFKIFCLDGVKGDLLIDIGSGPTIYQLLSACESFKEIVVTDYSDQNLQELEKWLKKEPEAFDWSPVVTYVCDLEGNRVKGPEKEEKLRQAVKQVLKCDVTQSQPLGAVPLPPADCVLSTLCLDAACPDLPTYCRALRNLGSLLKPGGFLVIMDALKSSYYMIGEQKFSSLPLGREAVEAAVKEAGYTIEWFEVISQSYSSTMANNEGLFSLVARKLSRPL
Numbers without * were called inactive; i = inactive; ? = inconclusive; . = no result given; ! = a repeat was not active; [ ] = dose if it differs, or a comment. Unless noted, calls follow the shape of the dose curve; as a rule, active = well fitted curve in the direction sought with a large enough effect; inconclusive = small, poorly fitted or top-dose-only effect, or another doubt; inactive = no such curve, though single readings can be large; an effect the other way counts as inactive or inconclusive.

SMILES | HTT prom inh | NTMT1 inh | HTT-AS act | others
COC(C(=O)N1Cc2[nH]nc(NC(=O)c3ccc(N4CCN(C)CC4)cc3)c2C1)c1ccccc1 (stereo not given) | . | 13.9%[57.5 µM] | .
Cc1cc(C)n(-c2nc3ccccc3nc2N2CCN(c3cccc(C(F)(F)F)c3)CC2)n1 | -3.7% | -0.1% | -2.4%
Cc1cc(C)cc(NC(=O)N2CCN(C)c3ncccc32)c1 | -3.8% | 11.1% | -9.7%
Cc1cc2c(cc1S(=O)(=O)NCc1ccccc1Cl)OCC(=O)N2 | -25.7% | -5.7% | -15.7%
CC(NC(=O)CC(=O)O)c1nc2ccccc2c(=O)[nH]1 (stereo not given) | . | 10.7%[57.5 µM] | .
CNC(=O)c1cnn(-c2nc(N)c3ncn([C@@H]4O[C@H](CO)[C@@H](O)[C@H]4O)c3n2)c1 | -6.7% | -8.4%[57.5 µM] | -12.6%
Cc1cc(C)nc(Nc2nnc(N3CCN(c4cccc(C(F)(F)F)c4)CC3)s2)c1 | . | 6.4%[57.5 µM] | . | Sfp qHTS opt=?;Bsub HM489 growth=41.8µM*;Sfp PPTase gel=-20.1%;Sfp inh SAR2=14.5µM*;HSD17B4 inh=-20.0%;ALDH1A1 inh=21.5µM*
Cc1ccc(CNCc2ccccc2)s1 | 2.8% | 8.2% | -7.7%
CC(C)N1CCc2c(sc(NC(=O)c3ccccc3)c2-c2nc3ccccc3s2)C1 | . | 7.9% | .
O=[S+]([O-])(c1ccc(N2CCOCC2)nc1)N1CCN([S+](=O)([O-])c2c(F)cccc2F)CC1 | . | 5.2% | .
CC(O)c1ccc(-c2ccc3ncnc(N4CCOCC4)c3c2)o1 (stereo not given) | . | ? | . | CLK4 inh-1=0.412µM*;CLK4 inh-2=1.85*;DYRK1A inh=29.2µM*;CLK2 inh=19µM*;CLK3 RBC=i;DYRK1B inh=45.2µM*;CLK1 inh=8.97µM*
CC(C)(C)c1ccc(-c2nc3ccccc3[nH]2)cc1 | . | 10µM* | . | NNMT inh=?
C#Cc1cccc(Nc2ncnc3cc(OC)c(OCCCCCCC(=O)NO)cc23)c1 | 55.3%[116 µM] | 12.6µM* | ? | NNMT inh=?
CCOc1ccc(S(=O)(=O)NCCc2csc3nc(-c4ccc(OC)c(OC)c4)nn23)cc1 | 16.5% | -4.3% | -3.3%
CN(C)CCN(Cc1ccc(-c2ccc(CNCCc3ccccc3)cc2)cc1)C(=O)CCC1CCCC1 | . | -0.5%[57.5 µM] | .
Fc1cc(-c2cccc3ncc(-c4cnn(C5CCNCC5)c4)nc23)cc(F)c1CN1CCOCC1 | -9.9% | 17.8µM*! | -12.3% | NNMT inh=-19.4%
O=C(O)CN1C(=O)N/C(=C\c2cccn2-c2ccc(P(=O)(O)O)cc2)C1=O | . | -3.2% | .
CC1(C)CC2C3=CCC4C5(C)CCC(OC6OC(C(=O)O)C(O)C(O)C6OC6OC(CO)C(O)C(O)C6OC6OC(CO)C(O)C(O)C6O)C(C)(CO)C5CCC4(C)C3(C)CCC2(C)C(OC2OCC(O)C(OC3OC(CO)C(O)C(O)C3O)C2O)C1O (stereo not given) | . | 1.0%[6.45 µM] | .
O=C(O)c1ccc(-c2ccc3ncnc(N4CCOCC4)c3c2)o1 | . | -0.5% | . | CLK4 inh-1=0.653µM*;CLK4 inh-2=2.95*;DYRK1A inh=44.6µM*;CLK2 inh=32.6µM*;CLK3 RBC=i;DYRK1B inh=33.7µM*;CLK1 inh=46.3µM*
CC[C@@H](C)[C@H](NC(=O)C(C)(C)NC(=O)[C@H](CCC(N)=O)NC(=O)C(C)(CC)NC(=O)[C@H](Cc1c[nH]c2ccccc12)NC(C)=O)C(=O)N[C@H](C(=O)NC(C)(C)C(=O)N[C@@H](CC(C)C)C(=O)NC(C)(C)C(=O)N1CCC[C@H]1C(=O)N[C@@H](CCC(N)=O)C(=O)NC(C)(C)C(=O)N1CC(O)C[C@H]1C(=O)NC(C)(CC)C(=O)C1CC[C@@H](C(=O)N[C@@H](Cc2ccccc2)C(=O)NCC(=O)O)N1)C(C)O (stereo not given in full) | . | -41.5%[6.45 µM] | .
